This is an account of results in PubChem BioAssay AID651664 (NMMLSC, 2012).

Out of some 1,800 compounds screened, fewer than 10 were called active. Not all results are given here. A number with no mark means an inactive call.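 The calls were made as follows: active = inhibition of granule release above a set limit; inactive = the rest.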

A short description of this experiment: inhibitors of lytic granule exocytosis, flow cytometry, TALL-104 cells, validation set (AID 651664). The settings on record: TALL-104 LAMP-1 externalization, at 15.2 µM, hits give high values, stimulated with thapsigargin and PMA. For orientation: Flow cytometry measures light scatter and fluorescence of single cells or particles in a stream.
The inhibition is the change of the read-out against control, counted positive when it falls. Turning to `COCCNc1nc2ccccc2nc1NS(=O)(=O)c1ccc(C)cc1C`, the inhibition is 2.3%.

`Cc1cc(NC(=O)c2cccc3ccccc23)cc(C)c1OCC(=O)N1CCOCC1`: the inhibition is -2.8%.

Regarding `Cc1nc2cc(S(=O)(=O)N3CCC(C(=O)O)CC3)ccc2n1C1CCCC1`, the inhibition is -3.7%.

As for `O=C(O)c1c[nH]c(=S)n1-c1ccc(F)cc1`, the inhibition is 1.2%.

Turning to `CCOC(=O)c1c(C(C)(C)C)oc2ccc(O)cc12`, the inhibition is 1.3%.

As for `Oc1ccccc1N=Nc1nc(-c2ccccc2)c(-c2ccccc2)[nH]1`, the inhibition was -2.4%.

Take `Clc1ccc(/C=N/NC(=Nc2ccccc2)c2ccccn2)c(Cl)c1`: the inhibition is 1.5%.

As to `CCc1ccc(Nc2ncccc2C#N)cc1`, the inhibition is 1.1%.

Turning to `O=C(CSc1nnc(CNc2ccc(F)cc2)n1-c1ccccc1)N1CCOCC1`, the inhibition was -4.6%.

`CC(C)(C)NC(=O)Cc1ccc(S(=O)(=O)N2CCCC2)s1`: the inhibition is -1.8%.

Take `COc1ccc(/C(O)=C2/C(=O)C(=O)N(CCCN(C)C)C2c2ccc(Cl)cc2)cc1OC` (stereo not drawn): the inhibition is 6.2%.

Regarding `CN(C)c1nc(SCc2ccccc2Cl)nc2c1CCCC2`, the inhibition was -0.7%.

Consider `O=C(Oc1ccccc1)N1CCN(c2ccc(F)cc2)CC1`, for which the inhibition was 6.6%.

Consider `COC(=O)C1CCN(c2cc(=O)n(C3CCCCC3)c(=O)[nH]2)CC1`, for which the inhibition is 5.6%.

`CCCn1c2c(c(O)c(C(=O)Nc3ccccc3)c1=O)CCCC2`: the inhibition is 1.8%.

As to `CCc1nn(-c2ccccc2)c2c1-c1cc(OC)c(OC)cc1C1(N2)C(=O)Nc2ccccc21` (stereo not drawn), the inhibition was -0.7%.

Regarding `Cn1c(CN2CCCC2)nc2cc(NS(=O)(=O)c3ccc(Cl)cc3)ccc21`, the inhibition is -3.8%.

In the case of `COc1cccc(OC)c1C(=O)Nc1cc(C)on1`, the inhibition is -2.4%.

Take `Cc1ccc(S(=O)(=O)N2CCOCC2)cc1C(=O)OCC(=O)N1CCc2ccccc2C1`: the inhibition is -0.4%.

Regarding `CCC(C)NC(=O)CSc1nnc(-c2cc(-c3cccs3)nc3ccccc23)o1` (stereo not drawn), the inhibition is -1.3%.

As to `O=C(COc1ccc(F)cc1)c1ccc2c(c1)CCCC2`, the inhibition was -2.8%.

Regarding `CN1CCN(C(=O)c2ccc3c(c2)NC(=O)C(N2CCOCC2)S3)CC1` (stereo not drawn), the inhibition is 3.1%.

Consider `Cc1nc(NCc2ccco2)c2oc3ccccc3c2n1`, for which the inhibition was -2.5%.

Consider `O=C1c2ccccc2-c2c1nc1c([n+]2[O-])CCCC1`, for which the inhibition was -5.1%.

As to `COCCN1CN(S(=O)(=O)c2ccc(Cl)cc2)c2nc3ccccc3nc21`, the inhibition is -1.9%.

Regarding `OCCN=c1cc(-c2ccccc2)oc2ccc(Cl)cc12`, the inhibition is 3.5%.

For the compound `O=c1[nH]n(-c2ncnc3c2cnn3-c2ccccc2)c(=O)c2ccccc12`, the inhibition was -0.6%.

In the case of `O=C(CSc1ccccn1)N1CCN(C(=O)CSc2ccccn2)CC1`, the inhibition is 0.4%.

With `CC(C(=O)O)N1C(=O)CSc2ncccc21` (stereo not drawn), the inhibition was 2.4%.

In the case of `COC(=O)c1ccc(CN2CCN(Cc3ccc(C(=O)OC)o3)CC2)o1`, the inhibition was 2.2%.

Consider `COc1ccc(CCNC(=O)c2ccccc2NC(=O)c2ccco2)cc1OC`, for which the inhibition is -1.7%.

`O=S(=O)(CCc1nc2ccccc2o1)c1ccc(Cl)c(Cl)c1`: the inhibition is -2.2%.

`Cc1nnc(N(CCC#N)CCC#N)s1`: the inhibition is 0%.

With `N#Cc1c(-c2ccccc2)nc(-c2ccccc2)nc1N1CCOCC1`, the inhibition is -0.6%.

`CCOC1(OCC)N=C(N)C2(C#N)C(c3cccc(C)c3)C12C#N` (stereo not drawn): the inhibition was -0.4%.

Turning to `OCCSc1ncnc2c1oc1ccccc12`, the inhibition was -1.3%.

Turning to `O=C1CCCCC1C(Nc1ccc(Cl)cc1)c1ccccc1` (stereo not drawn), the inhibition was 1.3%.

With `COC(=O)c1ccccc1NC(=O)c1ccc(COc2ccc(C)c(C)c2)o1`, the inhibition was -0.1%.

As to `COc1ccc(S(=O)(=O)N(C)CC(=O)Nc2ccccc2C(F)(F)F)cc1OC`, the inhibition is -1.6%.

Take `Cc1ccc(C(=O)NC(=S)Nc2ccc(-c3cc4ccccc4oc3=O)cc2)c(C)c1`: the inhibition was -0.7%.

For `Cc1csc(NC(=O)Cc2coc3cc(C)c(C(C)C)cc23)n1`, the inhibition was -2.3%.

On to `Cc1cc(C(=O)CSc2nc3ccc(Cl)cc3[nH]2)c(C)n1CC1CCCO1` (stereo not drawn), for which the inhibition is 1.6%.

In the case of `Clc1ccc(CON/C=N/c2ncnc3sccc23)cc1`, the inhibition is -1.5%.

In the case of `O=C1c2ccccc2NC(c2cnc3ccccc3n2)N1O` (stereo not drawn), the inhibition is -0.6%.

On to `CC(=O)N1CCc2cc(NS(=O)(=O)c3cccs3)ccc21`, for which the inhibition was -1.2%.

In the case of `C=C(C)CN1C(=O)C(O)(CC(=O)c2ccc3c(c2)OCCO3)c2ccccc21` (stereo not drawn), the inhibition was 1.5%.

Consider `CC(NC(=O)NCCCC(=O)O)(C(F)(F)F)C(F)(F)F`, for which the inhibition is 2%.

Take `CCC(C#CCN1CCCCC1)(CC)OCCC#N`: the inhibition was 25.8%.

As to `CCCCSC(=S)N(C)C1CCS(=O)(=O)C1` (stereo not drawn), the inhibition is -0.4%.

For the compound `CCOC(=O)c1[nH]c(C)c(/C(O)=C2\C(=O)C(=O)N(CCN(C)C)C2c2ccncc2)c1C` (stereo not drawn), the inhibition was 4%.

For `Cc1ccccc1C1CC(c2ccccc2OC(F)F)Nc2ncnn21` (stereo not drawn), the inhibition is -2.3%.

On to `CCCCN(CCCC)C(=S)N/N=C/c1c(C)[nH]n(-c2ccccc2)c1=O`, for which the inhibition is -0.4%.

Regarding `CCCS(=O)(=O)N1CCCC(C(=O)NCCN(Cc2ccccc2)C(C)C)C1` (stereo not drawn), the inhibition is -0.7%.

With `COC(=O)C1=CN(CCCN2CCCC2=O)C=C(C(=O)OC)C1c1ccccc1C(F)(F)F`, the inhibition was 3.5%.

Consider `Cc1nn(C)cc1CNC(=O)CCC(=O)O`, for which the inhibition is 5.3%.

In the case of `CCC(CC)NC(=O)c1cc2c(C)nn(Cc3ccccc3Cl)c2s1`, the inhibition was -0.5%.

In the case of `Nc1nc(CSc2nc3ccccc3s2)nc(N2CCCCC2)n1`, the inhibition is 3.2%.

Turning to `FC(F)(F)c1cccc(NC(=S)N2CCN(c3cccc(C(F)(F)F)c3)CC2)c1`, the inhibition is -4.7%.

On to `NC(=O)NC(=O)CSc1nc(-c2ccccc2)c(-c2ccccc2)n1CC1CCCO1` (stereo not drawn), for which the inhibition is 3.8%.

On to `CCS(=O)(=O)N1CCCC(C(=O)NC2CCCCC2C)C1` (stereo not drawn), for which the inhibition was 0.3%.

For the compound `Cc1cc(C)c(S(=O)(=O)NCc2cn3c(C)csc3n2)c(C)c1`, the inhibition is -4.5%.

For the compound `Cc1ccc(NC(=O)/C(=C\C=C\c2ccccc2)NC(=O)c2ccccc2)cc1`, the inhibition is -0.3%.

Take `O=C(Nc1cc(C(F)(F)F)ccc1N1CCOCC1)c1cccnc1Cl`: the inhibition is -2.8%.

On to `CO/N=C/C(=N\Nc1ccc(OC)cc1)C(=O)c1ccc(OC)cc1`, for which the inhibition was 0.7%.

As for `COP(C)(=O)c1c(C)nn(-c2ccccc2)c1C` (stereo not drawn), the inhibition was -2.1%.

As to `COc1ccc(CN2CCOCC2)cc1`, the inhibition was 1.5%.

For the compound `CC1=CC=CN2CC(O)CN=C12` (stereo not drawn), the inhibition was 1%.

Take `Cc1ccc(Cl)cc1NC(=O)CSC(N)=O`: the inhibition was -3%.

Take `O=C(/C=C/c1ccc([N+](=O)[O-])cc1)NCC1CCCO1` (stereo not drawn): the inhibition is -0.8%.

Take `COc1ccc(C(CNC(=O)c2ccc(N3CCCC3=O)cc2)N(C)C)cc1` (stereo not drawn): the inhibition is -2%.

In the case of `Cc1cccc(N2CCN(CC(=O)Nc3ccc(-n4cnnn4)cc3)CC2)c1C`, the inhibition was -0.6%.

Turning to `CCOC(=O)c1sc2nc(CC(=O)OC)nc(NCCN3CCOCC3)c2c1C`, the inhibition was -2.4%.

Take `c1ccc2nc(-c3nc4ccccc4[nH]3)ccc2c1`: the inhibition was 0.9%.

On to `N/C(=N\OC(=O)c1cccc(Br)c1)c1ccc(Br)cc1`, for which the inhibition was 57.6% (active).

Consider `N#CC1=C(N)N(c2ccc(Oc3ccccc3)cc2)C(=O)C1`, for which the inhibition is 1.8%.

As to `CSc1nc(-c2ccc(Cl)cc2)nn1C(=O)c1ccco1`, the inhibition was 7%.

Regarding `N/C(=N\OC(=O)CCCN1C(=O)c2ccccc2C1=O)c1ccc(Br)cc1`, the inhibition was -3.6%.

As to `CCOC(=O)c1ccc(N2C(=O)CC(C3CCCO3)C2=O)cc1` (stereo not drawn), the inhibition was 3.6%.

Consider `CC1(C)Cc2c(sc3ncn4nc(-c5ccco5)nc4c23)CO1`, for which the inhibition is -1.3%.

`[O-]C1=N/[N+](=C/c2ccccc2Cl)CC1`: the inhibition was -2.2%.

As to `COC(=O)c1cc(NC(=O)CN(c2ccc3c(c2)OCO3)S(C)(=O)=O)ccc1Cl`, the inhibition was 1.7%.

`N/C(=N\OC(=O)c1ccc(Cl)cc1Cl)c1ccc(Cl)cc1`: the inhibition was 5.2%.

For the compound `Clc1ccc(-c2nnnn2-c2ccc(Cl)c(Cl)c2)cc1Cl`, the inhibition is -0.4%.

With `Cc1ccc2c(c1Br)/C(=N/N1C(=O)c3ccccc3C1=O)C(=O)N2`, the inhibition was -3.6%.

As to `COc1ccc(N=C2S/C(=C\c3ccc(C)s3)C(=O)N2CC(C)C)cc1`, the inhibition was -0.3%.

On to `Cn1cnnc1Sc1cc(N2CCN(S(=O)(=O)c3ccc(Cl)c(Cl)c3)CC2)ccc1[N+](=O)[O-]`, for which the inhibition was 0.3%.

As to `COc1ccc2c(c1OC)C(=O)N(c1cccc(C)c1)C2=O`, the inhibition was 1.1%.

Regarding `COc1ccccc1N(C(=O)c1ccco1)C(C(=O)NC1CCCC1)c1cccnc1` (stereo not drawn), the inhibition is -0.8%.

For the compound `Cc1cc2ccccc2nc1SCC(=O)N1c2ccccc2CC1C` (stereo not drawn), the inhibition is -0.9%.

As to `C1=C(c2ccccc2)Nc2nnnn2C1c1cccs1` (stereo not drawn), the inhibition is 0.7%.

Consider `O=c1cc(N2CCc3ccccc3C2)[nH]c(=O)n1C1CCCCC1`, for which the inhibition is 8.4%.

Consider `O=C(c1ccc(S(=O)(=O)N2CCCCCC2)cc1)N1CCC(CN2C(=O)c3cccc4cccc(c34)C2=O)CC1`, for which the inhibition is 0.6%.

Regarding `O=C(/C=C/Nc1cccc(C(F)(F)F)c1)c1ccc(Oc2ncccn2)cc1`, the inhibition was -1%.

For `C/C(=N/OC(=O)c1ccc(F)cc1)c1ccc(C)cc1`, the inhibition was 0.7%.

Regarding `Fc1ccc(C2=Nn3c(Cc4ccccc4F)nnc3SC2)cc1`, the inhibition was 1.3%.

Turning to `Clc1ccccc1C1SCC2Nc3ccccc3CN21` (stereo not drawn), the inhibition was 0.1%.

As to `Cc1ccccc1OCC(=O)Nc1cccc(NC(=O)c2ccco2)c1`, the inhibition was 1.8%.

Regarding `Cc1ccc(-n2nc(C)c3cc(C(=O)O)sc32)cc1`, the inhibition was 5.6%.

Turning to `Cc1nc2c(=O)oc3ccccc3c2n1-c1ccccc1`, the inhibition was -0.5%.

Take `O=C(/C=N/O)Nc1ccc(F)cc1`: the inhibition is -2.8%.

As to `CN=C(NC)SC1CC(=O)N(c2ccccc2)C1=O` (stereo not drawn), the inhibition was 3.9%.

Regarding `CCOC(=O)c1c(NC(=O)Cc2cccs2)sc(C(=O)N2CCCCC2)c1C`, the inhibition was -4.7%.

As to `CN(C)c1ccc(-c2nnc(-c3ccc(S(=O)(=O)C(F)F)cc3)o2)cc1`, the inhibition was -2%.

`COc1ccc(N/N=C(/N=Nc2nc(C)cc(=O)[nH]2)c2ccccc2)cc1`: the inhibition was 3.7%.

As to `Cc1nn2c(N)c(C#N)cnc2c1-c1ccc(Cl)cc1`, the inhibition was 2.5%.

For the compound `Cc1occc1C(=O)NC(C)CCc1ccccc1` (stereo not drawn), the inhibition is 6.4%.

For `Cc1ccc(-c2nc(N)c3c(-c4ccc(C)cc4)nn(C(C)(C)C)c3n2)cc1`, the inhibition is 0%.

On to `CC(=O)N1CCN(S(=O)(=O)c2cccc(C(=O)NC3CCCc4ccccc43)c2)CC1` (stereo not drawn), for which the inhibition was 0%.
